Measured values taken from PubChem BioAssay (NCI).
Several values for one entry are separate records, joined by “and”; a condition that tells them apart may be missing. Equal entries are not always repeated. About 83,000 compounds went through this panel and 20% of them were active in at least one assay; those are over-represented in the sample as a whole.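 Assay: single dose, 48 h. Readout: percent growth (0 = no net growth; negative = cell death). Active: <10.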 Activity calls are given as the source filed them.

Each compound was assayed on OVCAR-5 ovarian (assay: NCI-60 one-dose screen, 48 h (100 = growth as untreated, 0 = no growth, -100 = all killed)). Settings: 10 µM.
Method: Growth inhibition of the OVCAR-5 human tumor cell line is measured as a screen for anti-cancer activity. Cells are grown in 96 well plates and exposed to the test compound for 48 hours. Compounds are tested at a single concentration, which is 10^-5 M for most compounds. The reported endpoint is percent growth (GI% or GIPRCNT), where numbers from 0 - 100% represent growth inhibition, and numbers from -100% - 0 represent cell death. For example, a value of 40 represents 60% growth inhibition. A value of 0 means no net growth occurred over the course of the experiment. A value of -40 indicates 40% of cells at the beginning of the experiment died by the end of the experiment. A value of -100 means all cells are dead at the end of the experiment.
NCI-60 Human Tumor Cell Lines Screen was performed using the standard one-dose NCI protocol, which is described in more detail at https://dtp.cancer.gov/discovery_development/nci-60/default.htm.
Compounds with GIPRCNT values below 10 were considered active. Activity score was based on GIPRCNT using the following formula: […]
Score is 0 for GIPRCNT values of 100 or above, 50 for GIPRCNT values of 0, and 100 for GIPRCNT values of -100.
Cc1[nH]c(-c2nc3ccccc3[nH]2)c(C)c1C(=O)NC(C)C1CCCCC1 (stereo not given) was tested, and the growth was 94% (inactive). For CC(C)(C)c1cc(NC(=O)Cc2ccc(-c3cnc4cc(-c5cnn(CCN6CCOCC6)c5)ccc4n3)cc2)no1, the growth was 24.2% (inactive). With O=C(O)c1sccc1O the growth was 102% (inactive). With COc1ccc(Cl)cc1C(=O)NCCc1ccc(S(=O)(=O)NC(=O)NC2CCCCC2)cc1 the growth was 111% (inactive) and 112% (inactive).

Same assay, conditions: 10 µM unless noted
In the case of Nc1nc2ncc(CNc3ccc(C(=O)N[C@@H](CCc4nn[nH]n4)C(=O)O)cc3)nc2c(=O)[nH]1, the growth is reported as 88.3% (inactive) and 103% (inactive). In the case of NC(=S)N/N=C(\c1ccc(Br)cc1)C1CC1, the growth is reported as 110% (inactive) and 97.1% (inactive). For CN(C)c1ccc(C(=C2C=CC(=[N+](C)C)C=C2)c2ccccc2Cl)cc1, the growth was -27.8% (active) and -93.8% (active). For NC(=S)NS(=O)(=O)c1ccc(N)cc1, the growth was 106% (inactive). O=C(N/N=C/c1ccc2c(c1)OCO2)c1ccncc1 was tested, and the growth was 98.7% (inactive) and 113% (inactive). In the case of Cn1cnc([N+](=O)[O-])c1Sc1ncnc2nc[nH]c12, the growth is reported as 61.8% (inactive) and 71.6% (inactive). With CO/N=C/C=C\C(=O)N/C=C/C[C@H]1/C=C/[C@H](O)/C=C\C=C\c2cccc(O)c2C(=O)O1 the growth was 39.5% (inactive) and 44.7% (inactive). In the case of O=C(Nc1ccc(Cl)cc1)c1cc2ccccc2cc1O, the growth is reported as 78.8% (inactive) and 42.7% (inactive). In the case of Cc1nn(-c2ccc(Cl)cc2)c2ncnc(N/N=C/c3ccccc3O)c12, the growth is reported as 47.5% (inactive) and 52.7% (inactive). For Cc1cc(O)c2c(c1)C(=O)c1cc(O)cc(O)c1C2=O, the growth was 68% (inactive) and 95.6% (inactive). With CCOC(=O)Nc1nc2ccccc2[nH]1 the growth was 109% (inactive) and 58.4% (inactive). In the case of COc1ccccc1/C=N\N=C(N/N=C/c1ccccc1OC)N/N=C/c1ccccc1OC, the growth is reported as 94.6% (inactive) and 52.1% (inactive). For Cc1ccc(S(=O)(=O)Nc2nc3ccccc3nc2Nc2ccc3nsnc3c2)cc1, the growth was 92.1% (inactive) and 87.2% (inactive). In the case of CC(=O)C(/C=N/C(N)=O)=C(/C)O, the growth is reported as 109% (inactive). CCOC(=O)Nc1ccc2c(c1)/C(=N\NC(N)=S)c1ccccc1-2 was tested, and the growth was 105% (inactive) and 92% (inactive). With Oc1c(CN2CCCCC2)ccc2cccnc12 the growth was 68.9% (inactive) and 51.1% (inactive). COC(=O)[C@H]1CCCN1C(=O)C1CCCN1C(=O)[C@@H](Cc1ccccc1)NC(=S)Nc1cc(C(F)(F)F)cc(C(F)(F)F)c1 (stereo not given in full) was tested, and the growth was 98.9% (inactive) and 90.4% (inactive). N/C(=N\N=C\c1ccc2c(c1)OCO2)N/N=C\c1ccc2c(c1)OCO2 was tested, and the growth was 122% (inactive) and 96.9% (inactive). For N=C1N=C(N)CS1, the growth was 109% (inactive). For Cc1cc(=O)[nH]c(O)c1C#N, the growth was 93.7% (inactive) and 90% (inactive). For CC(=O)Nc1cccc2c1CCCC2, the growth was 98.8% (inactive) and 105% (inactive). With CC(=O)Nc1ccc(O)cc1 the growth was 91.6% (inactive) and 118% (inactive) and 105% (inactive). For Fc1ccccc1Nc1n[nH]c(=S)s1, the growth was 99.2% (inactive). With CCC(O)c1ccccc1 (stereo not given) the growth was 106% (inactive) and 108% (inactive). With Nc1ccccc1SC1CC(=O)N(c2cccc3ccccc23)C1=O (stereo not given) the growth was 101% (inactive). In the case of CCOc1ccc2cc(-c3nn(CC4CCNCC4)c4ncnc(N)c34)ccc2c1, the growth is reported as 92% (inactive) and 70.5% (inactive). NC(=O)c1ccccc1OCC(O)CO (stereo not given) was tested, and the growth was 99.5% (inactive). With CCOC(=O)C(C(=O)OCC)C(c1ccccc1)N1CCN(c2ccccc2)CC1 (stereo not given) the growth was 112% (inactive) and 111% (inactive). For OCCN1CCN(CCCN2c3ccccc3Sc3ccc(Cl)cc32)CC1, the growth was 61.3% (inactive) and 90.7% (inactive). O=C1OC(Oc2ccc(Br)cc2)(c2ccccc2)c2ccccc21 (stereo not given) was tested, and the growth was 97.3% (inactive) and 110% (inactive). With CCCCCCCCCCCCCCCCOc1ccc(C)cc1 the growth was 99.9% (inactive). For CC(C)Cc1ccc(C(C)C(=O)NCc2ccc(Cn3c(=O)sn(CCCI)c3=O)cc2)cc1 (stereo not given), the growth was 103% (inactive) and -58.1% (active).

Same assay, conditions: 30 µM
With CC(C)(C)c1cc(NC(=O)Cc2ccc(-c3cnc4cc(-c5cnn(CCN6CCOCC6)c5)ccc4n3)cc2)no1 the growth was 20.1% (inactive).

Same assay, conditions: 100 µM
Cc1[nH]c(-c2nc3ccccc3[nH]2)c(C)c1C(=O)NC(C)C1CCCCC1 (stereo not given) was tested, and the growth was -95.4% (active). In the case of O=C(O)c1sccc1O, the growth is reported as 38% (inactive). COc1ccc(Cl)cc1C(=O)NCCc1ccc(S(=O)(=O)NC(=O)NC2CCCCC2)cc1 was tested, and the growth was 101% (inactive).
